By AC50 is commonly meant the concentration at which the activity in the assay is half-maximal.

Drawing on PubChem BioAssay (EPA / NIEHS), this text covers AC50 and outcome for 36 compounds.

Calls of active or inactive are those of the source. How the source made its calls: active means hit-call score of the fitted dose curve at least 0.9, where 1 is the maximum; inactive means score below 0.9.

Sequence of Broad substrate specificity ATP-binding cassette transporter ABCG2 (Homo sapiens) (Q9UNQ0 whole entry, looked up): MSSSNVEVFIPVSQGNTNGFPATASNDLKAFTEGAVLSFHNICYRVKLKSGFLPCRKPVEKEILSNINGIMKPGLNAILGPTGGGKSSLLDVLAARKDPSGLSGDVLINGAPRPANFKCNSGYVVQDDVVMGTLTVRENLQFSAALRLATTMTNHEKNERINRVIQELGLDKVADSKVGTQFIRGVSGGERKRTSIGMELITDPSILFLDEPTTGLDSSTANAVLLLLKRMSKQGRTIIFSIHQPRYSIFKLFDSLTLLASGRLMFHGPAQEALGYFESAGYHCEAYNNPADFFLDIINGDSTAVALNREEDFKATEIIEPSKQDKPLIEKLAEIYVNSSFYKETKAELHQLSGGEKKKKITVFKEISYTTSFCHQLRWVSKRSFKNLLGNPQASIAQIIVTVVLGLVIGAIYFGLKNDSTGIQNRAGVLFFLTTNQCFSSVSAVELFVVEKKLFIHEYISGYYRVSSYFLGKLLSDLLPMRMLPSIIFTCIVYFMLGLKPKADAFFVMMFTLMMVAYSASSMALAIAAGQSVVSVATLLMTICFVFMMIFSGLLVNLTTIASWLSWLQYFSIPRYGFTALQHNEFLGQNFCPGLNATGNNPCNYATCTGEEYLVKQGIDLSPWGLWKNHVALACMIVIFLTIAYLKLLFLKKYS

Read-out in one assay: ABC Transporter (ABCB11), ABCB11 (gene 8647)
Put plainly: LTEA_HepaRG_ABCB11: Life Technologies and Expression Analysis (LTEA) Assay for ABC Transporter (ABCB11) using HepaRG (AID 2283463). As to conditions: mRNA level, 48 h; actives raise or lower the signal. An outline of the steps: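 ABCB11 transcript levels are read by Fluidigm TaqMan qRT-PCR after 48 h chemical treatment of human HepaRG cells. Concentrations span 100 uM downward in half-log steps with 0.5% DMSO; gain or loss is fitted against DMSO controls.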
Consider `CO/N=C(/C1=NOCCO1)c1ccccc1Oc1ncnc(Oc2ccccc2Cl)c1F`, for which the AC50 was 29.2 µM (active).

Consider `CCCCOCN(C(=O)CCl)c1c(CC)cccc1CC`, for which the result was inactive.

With `CS(=O)(=O)c1ccc(C(=O)C2C(=O)CCCC2=O)c([N+](=O)[O-])c1`, the call was inactive.

Take `O=c1n(Cl)c(=O)n(Cl)c(=O)n1Cl`: the compound was classed as inactive.

As to `CCOP(=O)(OCC)Oc1nc(Cl)c(Cl)cc1Cl`, the AC50 is 79.2 µM (active).

Regarding `Cc1cnc(C2=NC(C)(C(C)C)C(=O)N2)c(C(=O)O)c1` (stereo not drawn), the call was inactive.

In the case of `O=C(O)c1c(Cl)ccc2cc(Cl)cnc12`, the call was inactive.

With `Cc1cc(C)nc(Nc2ccccc2)n1`, the outcome was inactive.

`Nc1c(Cl)c(Cl)nc(C(=O)O)c1Cl`: the outcome was inactive.

`OC(c1ccc(Cl)cc1)(c1ccc(Cl)cc1)C(Cl)(Cl)Cl`: the AC50 is 72.4 µM (active).

As to `CCCCC(O)(Cn1cncn1)c1ccc(Cl)cc1Cl` (stereo not drawn), the AC50 was 68.6 µM (active).

For the compound `Nc1c(Cl)c(F)nc(OCC(=O)O)c1Cl`, the result was inactive.

Consider `CC1(C)C(C(=O)OC(C#N)c2cccc(Oc3ccccc3)c2)C1(C)C` (stereo not drawn), for which the compound was classed as inactive.

As to `CCOc1cc(C(C)(C)C)ccc1C1COC(c2c(F)cccc2F)=N1` (stereo not drawn), the compound was called inactive.

In the case of `N#Cc1c[nH]cc1-c1cccc2c1OC(F)(F)O2`, the concentration at half-maximal activity (AC50) was 44.8 µM (active).

Consider `CCNC(=O)NC(=O)C(C#N)=NOC`, for which the compound was called inactive.

As to `COP(=O)(OC)O/C(C)=C/C(=O)N(C)C`, the AC50 is 11 µM (active).

As to `CCOc1nc(F)cc2nc(S(=O)(=O)Nc3c(Cl)cccc3Cl)nn12`, the AC50 was 41.7 µM (active).

In the case of `CNC(=O)N(C)c1nnc(C(C)(C)C)s1`, the compound was called inactive.

In the case of `CC(C)N1C(=O)c2ccccc2NS1(=O)=O`, the call was inactive.

Regarding `Cc1ccc(N=CN(C)C=Nc2ccc(C)cc2C)c(C)c1`, the call was inactive.

Consider `CS(=O)(=O)c1cc(C(F)(F)F)ccc1C(=O)c1cnoc1C1CC1`, for which the result was inactive.

Take `C=C(C)CN(CC)c1c([N+](=O)[O-])cc(C(F)(F)F)cc1[N+](=O)[O-]`: the compound was called inactive.

`COc1ccc(-c2ccccc2)cc1NNC(=O)OC(C)C`: the compound was classed as inactive.

For `CN=C=S`, the compound was classed as inactive.

For `O=P(O)(O)CCCl`, the result was inactive.

For `C=CCOC(=O)C(C)(C)OC(=O)c1cc(-n2c(=O)cc(C(F)(F)F)n(C)c2=O)ccc1Cl`, the compound was called inactive.

As to `CC(C)C1(C)N=C(c2ncccc2C(=O)O)NC1=O` (stereo not drawn), the result was inactive.

`CC(C)=CC1C(C(=O)OCc2coc(Cc3ccccc3)c2)C1(C)C` (stereo not drawn): the AC50 was 50 µM (active).

On to `COCC(C)N(C(=O)CCl)c1c(C)csc1C` (stereo not drawn), for which the AC50 is 50 µM (active).

For `Cn1c(-c2ccccc2)cc(-c2ccccc2)[n+]1C`, the AC50 was 24.4 µM (active).

`CSC(=O)c1c(C(F)F)nc(C(F)(F)F)c(C(=O)SC)c1CC(C)C`: the AC50 is 49.8 µM (active).

As for `Clc1cccc(C(Cl)(Cl)Cl)n1`, the compound was called inactive.

`COc1cc(OC)nc(NC(=O)NS(=O)(=O)c2ncccc2OCC(F)(F)F)n1`: the compound was classed as inactive.

As to `COC(=O)NS(=O)(=O)c1ccc(N)cc1`, the outcome was inactive.

Take `COC(=O)c1c(C(F)F)nc(C(F)(F)F)c(C2=NCCS2)c1CC(C)C`: the compound was classed as inactive.

Read-out in the next assay: ABC Transporter (ABCC2), ABCC2 (gene 1244)
Put plainly: LTEA_HepaRG_ABCC2: Life Technologies and Expression Analysis (LTEA) Assay for ABC Transporter (ABCC2) using HepaRG (AID 2283464). The following applies: mRNA level, 48 h; actives raise or lower the signal. An outline of the steps:
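qRT-PCR (TaqMan, Fluidigm array) read-out of ABCC2 mRNA, normalized to three housekeeping genes. Differentiated HepaRG cells were treated 48 h in serum-free induction medium with 8-point half-log series from 100 uM in 0.5% DMSO; curves fitted bidirectionally relative to DMSO.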
With `CS(=O)(=O)c1ccc(C(=O)C2C(=O)CCCC2=O)c([N+](=O)[O-])c1`, the compound was classed as inactive.

Turning to `Cc1cnc(C2=NC(C)(C(C)C)C(=O)N2)c(C(=O)O)c1` (stereo not drawn), the compound was called inactive.

For `CCNC(=O)NC(=O)C(C#N)=NOC`, the outcome was inactive.

`COP(=O)(OC)O/C(C)=C/C(=O)N(C)C`: the outcome was inactive.

For the compound `CC(C)N1C(=O)c2ccccc2NS1(=O)=O`, the compound was called inactive.

For the compound `C=C(C)CN(CC)c1c([N+](=O)[O-])cc(C(F)(F)F)cc1[N+](=O)[O-]`, the call was inactive.

Turning to `COc1ccc(-c2ccccc2)cc1NNC(=O)OC(C)C`, the call was inactive.

Regarding `C=CCOC(=O)C(C)(C)OC(=O)c1cc(-n2c(=O)cc(C(F)(F)F)n(C)c2=O)ccc1Cl`, the compound was classed as inactive.

As to `COCC(C)N(C(=O)CCl)c1c(C)csc1C` (stereo not drawn), the AC50 is 32.6 µM (active).

`Clc1cccc(C(Cl)(Cl)Cl)n1`: the call was inactive.

In the case of `COC(=O)c1c(C(F)F)nc(C(F)(F)F)c(C2=NCCS2)c1CC(C)C`, the AC50 is 50 µM (active).

Read-out in the next assay: Broad substrate specificity ATP-binding cassette transporter ABCG2 (Homo sapiens) (UniProt Q9UNQ0)
Put plainly: LTEA_HepaRG_ABCG2: Life Technologies and Expression Analysis (LTEA) Assay for ABC Transporter (ABCG2) using HepaRG (AID 2283465). The following applies: mRNA level, 48 h; actives raise or lower the signal. An outline of the steps: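 Read-out is ABCG2 mRNA induction or loss quantified by qRT-PCR after 48 h chemical treatment of human HepaRG cells, normalized to three housekeeping genes. Concentrations reached 100 uM top in half-log steps; fitting was bidirectional against 0.5% DMSO.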
For `CO/N=C(/C1=NOCCO1)c1ccccc1Oc1ncnc(Oc2ccccc2Cl)c1F`, the AC50 was 8.72 µM (active).

Take `CCCCOCN(C(=O)CCl)c1c(CC)cccc1CC`: the call was inactive.

Consider `CS(=O)(=O)c1ccc(C(=O)C2C(=O)CCCC2=O)c([N+](=O)[O-])c1`, for which the call was inactive.

With `O=c1n(Cl)c(=O)n(Cl)c(=O)n1Cl`, the compound was classed as inactive.

For the compound `CCOP(=O)(OCC)Oc1nc(Cl)c(Cl)cc1Cl`, the call was inactive.

Consider `Cc1cnc(C2=NC(C)(C(C)C)C(=O)N2)c(C(=O)O)c1` (stereo not drawn), for which the outcome was inactive.

On to `O=C(O)c1c(Cl)ccc2cc(Cl)cnc12`, for which the call was inactive.

Consider `Cc1cc(C)nc(Nc2ccccc2)n1`, for which the compound was classed as inactive.

Turning to `Nc1c(Cl)c(Cl)nc(C(=O)O)c1Cl`, the compound was called inactive.

With `OC(c1ccc(Cl)cc1)(c1ccc(Cl)cc1)C(Cl)(Cl)Cl`, the AC50 is 50 µM (active).

On to `CCCCC(O)(Cn1cncn1)c1ccc(Cl)cc1Cl` (stereo not drawn), for which the compound was classed as inactive.

For `Nc1c(Cl)c(F)nc(OCC(=O)O)c1Cl`, the outcome was inactive.

On to `CC1(C)C(C(=O)OC(C#N)c2cccc(Oc3ccccc3)c2)C1(C)C` (stereo not drawn), for which the compound was classed as inactive.

For the compound `CCOc1cc(C(C)(C)C)ccc1C1COC(c2c(F)cccc2F)=N1` (stereo not drawn), the AC50 was 9.15 µM (active).

As to `N#Cc1c[nH]cc1-c1cccc2c1OC(F)(F)O2`, the AC50 is 50 µM (active).

Regarding `CCNC(=O)NC(=O)C(C#N)=NOC`, the call was inactive.

In the case of `COP(=O)(OC)O/C(C)=C/C(=O)N(C)C`, the outcome was inactive.

Consider `CCOc1nc(F)cc2nc(S(=O)(=O)Nc3c(Cl)cccc3Cl)nn12`, for which the result was inactive.

`CNC(=O)N(C)c1nnc(C(C)(C)C)s1`: the compound was classed as inactive.

For the compound `CC(C)N1C(=O)c2ccccc2NS1(=O)=O`, the compound was classed as inactive.

For the compound `Cc1ccc(N=CN(C)C=Nc2ccc(C)cc2C)c(C)c1`, the compound was classed as inactive.

In the case of `CS(=O)(=O)c1cc(C(F)(F)F)ccc1C(=O)c1cnoc1C1CC1`, the outcome was inactive.

In the case of `C=C(C)CN(CC)c1c([N+](=O)[O-])cc(C(F)(F)F)cc1[N+](=O)[O-]`, the compound was classed as inactive.

For the compound `COc1ccc(-c2ccccc2)cc1NNC(=O)OC(C)C`, the compound was classed as inactive.

Take `CN=C=S`: the outcome was inactive.

As for `O=P(O)(O)CCCl`, the outcome was inactive.

For `C=CCOC(=O)C(C)(C)OC(=O)c1cc(-n2c(=O)cc(C(F)(F)F)n(C)c2=O)ccc1Cl`, the outcome was inactive.

Turning to `CC(C)C1(C)N=C(c2ncccc2C(=O)O)NC1=O` (stereo not drawn), the call was inactive.

For the compound `CC(C)=CC1C(C(=O)OCc2coc(Cc3ccccc3)c2)C1(C)C` (stereo not drawn), the outcome was inactive.

With `COCC(C)N(C(=O)CCl)c1c(C)csc1C` (stereo not drawn), the outcome was inactive.

Take `Cn1c(-c2ccccc2)cc(-c2ccccc2)[n+]1C`: the outcome was inactive.

For the compound `CSC(=O)c1c(C(F)F)nc(C(F)(F)F)c(C(=O)SC)c1CC(C)C`, the outcome was inactive.

Consider `Clc1cccc(C(Cl)(Cl)Cl)n1`, for which the result was inactive.

For the compound `COc1cc(OC)nc(NC(=O)NS(=O)(=O)c2ncccc2OCC(F)(F)F)n1`, the result was inactive.

As for `COC(=O)NS(=O)(=O)c1ccc(N)cc1`, the call was inactive.

Turning to `COC(=O)c1c(C(F)F)nc(C(F)(F)F)c(C2=NCCS2)c1CC(C)C`, the outcome was inactive.
